In the supplement of paper PMC10849652:
About 7,900 targets were measured; listed, in parts, are those with a hit and a random draw of the rest. About 0.6% of all pairs of compound and target were hits. Unmarked numbers belong to inactive results.

Columns and labels:
Experiment in all cases: log2 fold change, soluble protein after heating vs DMSO (PISA); higher = thermal stabilisation; K562 cells, 10 uM, 30 min; active = over 0.2 and 3.5 SD of the protein, either way, in both replicates (recomputed)
[1] = compound: CS(=O)(=O)c1ccc(-c2cnc(N)c(C(=O)Nc3ccccc3)n2)cc1
How it was run: (§1)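 Aliquots of K562 cells (2×10^6 cells/mL) treated with 10 μM compound for 30 min were heated for 3 min over 48°C-58°C. After pooling and extraction in PBS with 0.5% NP-40 at 4°C, soluble protein from a 21,000xg, 90 min spin was quantified by TMTpro 16plex LC-MS/MS with channel sums equalised. Thermal stability is expressed against control samples, from duplicates, as a log2 fold change.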

crizotinib = compound: C[C@@H](Oc1cc(-c2cnn(C3CCNCC3)c2)cnc1N)c1c(Cl)ccc(F)c1Cl [crizotinib]
How it was run: as §1

[2] = compound: C[C@@H]1COCCN1C2=NC(=NC(=C2)C3(CC3)S(=O)(=O)C)C4=C5C=CNC5=CC=C4
How it was run: as §1

[3] = compound: C[C@H](C1=CC=C(C=C1)C(=O)NC2=C3C=CNC3=NC=C2)N
How it was run: as §1

duvelisib = compound: C[C@H](Nc1ncnc2nc[nH]c12)c1cc2cccc(Cl)c2c(=O)n1-c1ccccc1 [duvelisib]
How it was run: as §1

gandotinib = compound: Cc1cc(Nc2cc(CN3CCOCC3)c3nc(C)c(Cc4ccc(Cl)cc4F)n3n2)n[nH]1 [gandotinib]
How it was run: as §1

tozasertib = compound: Cc1cc(Nc2cc(N3CCN(C)CC3)nc(Sc3ccc(NC(=O)C4CC4)cc3)n2)n[nH]1 [tozasertib]
How it was run: as §1

[4] = compound: Cc1cc(SCc2sc(-c3ccc(C(F)(F)F)cc3)nc2C)ccc1OCC(=O)O
How it was run: as §1

doramapimod = compound: Cc1ccc(-n2nc(C(C)(C)C)cc2NC(=O)Nc2ccc(OCCN3CCOCC3)c3ccccc23)cc1 [doramapimod]
How it was run: as §1

ispinesib = compound: Cc1ccc(C(=O)N(CCCN)[C@@H](c2nc3cc(Cl)ccc3c(=O)n2Cc2ccccc2)C(C)C)cc1 [ispinesib]
How it was run: as §1

bafetinib = compound: Cc1ccc(NC(=O)c2ccc(CN3CC[C@H](N(C)C)C3)c(C(F)(F)F)c2)cc1Nc1nccc(-c2cncnc2)n1 [bafetinib]
How it was run: as §1

[5] = compound: Cc1cccc(CC(=O)N2CCc3c2ccc(-c2cn(C)c4ncnc(N)c24)c3F)n1
How it was run: as §1

nilotinib = compound: Cc1cn(-c2cc(NC(=O)c3ccc(C)c(Nc4nccc(-c5cccnc5)n4)c3)cc(C(F)(F)F)c2)cn1 [nilotinib]
How it was run: as §1

[6] = compound: Cc1nc(Nc2n[nH]c3c2CN(C(=O)N[C@H](CN(C)C)c2ccccc2)C3(C)C)c2sccc2n1
How it was run: as §1

dasatinib = compound: Cc1nc(Nc2ncc(C(=O)Nc3c(C)cccc3Cl)s2)cc(N2CCN(CCO)CC2)n1 [dasatinib]
How it was run: as §1

[7] = compound: Cc1ncc(-c2ccnc(Nc3ccc(S(C)(=O)=O)cc3)n2)n1C(C)C
How it was run: as §1

[8] = compound: Cn1cc(-c2ccc3c(c2)CCN3C(=O)Cc2cccc(C(F)(F)F)c2)c2c(N)ncnc21
How it was run: as §1

[9] = compound: Cn1cc(-c2ccc3nnc(C(F)(F)c4ccc5ncccc5c4)n3n2)cn1
How it was run: as §1

tipifarnib = compound: Cn1cncc1[C@@](N)(c1ccc(Cl)cc1)c1ccc2c(c1)c(-c1cccc(Cl)c1)cc(=O)n2C [tipifarnib]
How it was run: as §1

mubritinib = compound: FC(F)(F)c1ccc(/C=C/c2nc(COc3ccc(CCCCn4ccnn4)cc3)co2)cc1 [mubritinib]
How it was run: as §1

Sequence of UniProt Q99439 (Q99439 whole entry, looked up): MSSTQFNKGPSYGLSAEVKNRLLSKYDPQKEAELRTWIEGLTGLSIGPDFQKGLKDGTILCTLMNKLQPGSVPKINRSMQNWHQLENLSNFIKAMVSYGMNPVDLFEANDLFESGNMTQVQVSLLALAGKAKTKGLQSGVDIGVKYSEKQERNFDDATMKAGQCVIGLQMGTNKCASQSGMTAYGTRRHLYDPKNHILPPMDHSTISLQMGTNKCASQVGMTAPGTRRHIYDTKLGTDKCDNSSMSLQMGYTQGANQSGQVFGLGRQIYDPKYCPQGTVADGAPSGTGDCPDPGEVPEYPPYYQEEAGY
Sequence of UniProt P42575 (P42575 whole entry, looked up): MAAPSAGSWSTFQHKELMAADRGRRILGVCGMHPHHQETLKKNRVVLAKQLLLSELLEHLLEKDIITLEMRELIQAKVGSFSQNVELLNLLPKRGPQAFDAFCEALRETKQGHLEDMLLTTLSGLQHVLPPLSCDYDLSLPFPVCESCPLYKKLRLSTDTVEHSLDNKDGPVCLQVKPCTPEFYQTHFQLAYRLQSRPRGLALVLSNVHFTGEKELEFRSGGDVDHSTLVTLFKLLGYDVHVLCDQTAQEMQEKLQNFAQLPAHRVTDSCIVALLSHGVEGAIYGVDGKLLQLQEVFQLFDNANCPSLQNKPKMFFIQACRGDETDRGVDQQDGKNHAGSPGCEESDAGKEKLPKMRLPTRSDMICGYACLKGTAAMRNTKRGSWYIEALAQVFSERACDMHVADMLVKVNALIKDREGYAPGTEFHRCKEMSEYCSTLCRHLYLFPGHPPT
Sequence of UniProt Q9UKF6 (Q9UKF6 whole entry, looked up): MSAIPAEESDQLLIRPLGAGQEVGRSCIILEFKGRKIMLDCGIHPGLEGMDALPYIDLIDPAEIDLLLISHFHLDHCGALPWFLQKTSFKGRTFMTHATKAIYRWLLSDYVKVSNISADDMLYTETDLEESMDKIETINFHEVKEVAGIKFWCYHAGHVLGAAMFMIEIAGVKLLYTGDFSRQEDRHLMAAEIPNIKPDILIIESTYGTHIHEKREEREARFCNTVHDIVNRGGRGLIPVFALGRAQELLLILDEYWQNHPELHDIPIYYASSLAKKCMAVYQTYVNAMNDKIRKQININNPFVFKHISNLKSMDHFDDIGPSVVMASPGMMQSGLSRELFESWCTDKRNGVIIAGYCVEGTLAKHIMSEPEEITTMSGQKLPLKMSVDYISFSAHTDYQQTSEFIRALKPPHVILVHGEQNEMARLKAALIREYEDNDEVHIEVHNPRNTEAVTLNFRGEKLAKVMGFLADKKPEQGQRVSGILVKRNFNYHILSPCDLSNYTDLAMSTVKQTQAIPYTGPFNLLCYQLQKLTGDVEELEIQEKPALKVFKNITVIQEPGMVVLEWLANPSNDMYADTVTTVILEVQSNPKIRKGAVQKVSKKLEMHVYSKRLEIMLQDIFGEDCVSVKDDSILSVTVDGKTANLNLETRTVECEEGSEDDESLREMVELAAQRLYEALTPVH
Sequence of UniProt Q9NZN8 (Q9NZN8 whole entry, looked up): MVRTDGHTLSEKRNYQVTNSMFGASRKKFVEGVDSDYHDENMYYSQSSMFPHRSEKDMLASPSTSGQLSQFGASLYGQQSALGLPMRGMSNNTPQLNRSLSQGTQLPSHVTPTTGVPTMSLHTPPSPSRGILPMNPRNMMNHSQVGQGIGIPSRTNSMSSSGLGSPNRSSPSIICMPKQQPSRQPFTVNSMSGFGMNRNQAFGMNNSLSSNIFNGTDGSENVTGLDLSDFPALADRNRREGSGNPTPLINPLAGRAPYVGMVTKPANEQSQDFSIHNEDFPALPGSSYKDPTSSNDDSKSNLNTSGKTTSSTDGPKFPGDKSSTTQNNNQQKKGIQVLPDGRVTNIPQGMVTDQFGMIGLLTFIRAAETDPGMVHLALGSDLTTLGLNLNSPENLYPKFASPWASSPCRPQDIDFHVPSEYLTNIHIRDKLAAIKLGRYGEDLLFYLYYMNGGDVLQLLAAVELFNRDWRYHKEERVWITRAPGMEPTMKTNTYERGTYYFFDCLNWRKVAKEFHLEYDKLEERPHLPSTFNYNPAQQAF
Sequence of UniProt P19784 (P19784 whole entry, looked up): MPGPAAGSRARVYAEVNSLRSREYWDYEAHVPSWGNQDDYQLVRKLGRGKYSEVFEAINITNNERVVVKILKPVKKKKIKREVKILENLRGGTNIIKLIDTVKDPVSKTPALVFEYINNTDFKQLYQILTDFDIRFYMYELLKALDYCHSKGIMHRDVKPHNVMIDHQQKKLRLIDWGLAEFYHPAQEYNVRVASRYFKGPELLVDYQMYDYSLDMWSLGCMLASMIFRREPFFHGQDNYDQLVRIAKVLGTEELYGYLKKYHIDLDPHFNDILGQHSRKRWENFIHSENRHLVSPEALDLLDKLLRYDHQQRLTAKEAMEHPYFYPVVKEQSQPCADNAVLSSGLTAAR
Sequence of UniProt Q9Y5P4 (Q9Y5P4 whole entry, looked up): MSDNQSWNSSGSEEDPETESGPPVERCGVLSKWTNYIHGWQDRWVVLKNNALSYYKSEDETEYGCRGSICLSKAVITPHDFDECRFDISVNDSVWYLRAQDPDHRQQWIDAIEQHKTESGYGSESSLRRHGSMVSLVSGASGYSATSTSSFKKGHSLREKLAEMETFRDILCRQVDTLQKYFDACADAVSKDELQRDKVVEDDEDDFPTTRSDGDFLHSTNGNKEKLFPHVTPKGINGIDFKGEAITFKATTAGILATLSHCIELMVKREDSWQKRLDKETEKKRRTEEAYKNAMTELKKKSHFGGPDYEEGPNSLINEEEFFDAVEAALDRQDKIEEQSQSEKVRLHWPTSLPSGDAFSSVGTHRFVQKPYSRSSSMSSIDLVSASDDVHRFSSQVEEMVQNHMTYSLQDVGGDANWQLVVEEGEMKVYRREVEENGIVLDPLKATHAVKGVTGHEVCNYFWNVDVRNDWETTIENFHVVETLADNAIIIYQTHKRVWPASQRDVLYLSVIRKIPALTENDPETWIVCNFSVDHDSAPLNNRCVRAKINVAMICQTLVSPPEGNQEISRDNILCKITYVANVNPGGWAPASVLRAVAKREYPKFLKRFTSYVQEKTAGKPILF
Sequence of UniProt Q8N684 (Q8N684 whole entry, looked up): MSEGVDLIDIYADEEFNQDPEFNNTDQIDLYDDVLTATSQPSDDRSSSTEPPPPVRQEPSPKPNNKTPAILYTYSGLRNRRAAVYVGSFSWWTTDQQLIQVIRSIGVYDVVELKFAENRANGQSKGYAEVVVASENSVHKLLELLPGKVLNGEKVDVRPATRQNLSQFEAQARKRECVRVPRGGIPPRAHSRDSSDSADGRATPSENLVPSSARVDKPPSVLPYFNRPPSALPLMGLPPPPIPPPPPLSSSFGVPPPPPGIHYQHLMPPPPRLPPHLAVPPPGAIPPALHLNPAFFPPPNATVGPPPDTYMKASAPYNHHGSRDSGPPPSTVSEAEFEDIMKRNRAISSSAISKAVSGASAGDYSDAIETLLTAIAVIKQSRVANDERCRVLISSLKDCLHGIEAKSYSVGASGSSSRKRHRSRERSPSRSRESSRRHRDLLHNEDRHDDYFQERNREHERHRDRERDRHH
Sequence of UniProt P20674 (P20674 whole entry, looked up): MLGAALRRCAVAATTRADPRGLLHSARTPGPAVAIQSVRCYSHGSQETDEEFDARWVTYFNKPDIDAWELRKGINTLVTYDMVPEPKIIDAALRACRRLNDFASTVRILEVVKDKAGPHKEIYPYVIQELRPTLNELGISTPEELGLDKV

Target | log2 fold change [1] | log2 fold change (crizotinib) | log2 fold change [2] | log2 fold change [3] | log2 fold change (duvelisib) | log2 fold change (gandotinib) | log2 fold change (tozasertib) | log2 fold change [4] | log2 fold change (doramapimod) | log2 fold change (ispinesib) | log2 fold change (bafetinib) | log2 fold change [5] | log2 fold change (nilotinib) | log2 fold change [6] | log2 fold change (dasatinib) | log2 fold change [7] | log2 fold change [8] | log2 fold change [9] | log2 fold change (tipifarnib) | log2 fold change (mubritinib)
CASP2 (UniProt P42575) | 0.004 | -0.062 | 0.023 | -0.002 | 0.061 | -0.071 | 0.083 | 0.05 | 0.077 | 0.039 | 0.041 | -0.035 | -0.037 | 0.076 | -0.165 | 0.114 | 0.105 | -0.056 | -0.118 | 0.006
CPSF7 isoform 3 (UniProt Q8N684) | -0.016 | 0.013 | 0.026 | -0.05 | 0.017 | -0.004 | -0.012 | 0.018 | -0.014 | 0.09 | 0.07 | -0.107 | 0.028 | -0.552 (active) | 0.012 | 0.044 | 0.003 | -0.027 | -0.048 | -0.048
CERT isoform 3 (UniProt Q9Y5P4) | 0.015 | 0.102 | 0.079 | -0.327 (active) | 0.067 | 0.209 | 0.068 | -0.047 | 0.192 | 0.109 | 0.032 | -0.08 | 0.193 | -0.397 (active) | 0.019 | -0.11 | 0.109 | 0.021 | 0.111 | 0.117
CPSF3 (UniProt Q9UKF6) | -0.004 | 0.01 | 0.013 | -0.006 | 0.011 | -0.052 | 0.117 | 0.031 | 0 | -0.003 | -0.052 | 0.041 | -0.006 | -0.073 | -0.082 | -0.023 | -0.071 | -0.023 | -0.027 | 0.02
CNOT2 (UniProt Q9NZN8) | 0.028 | -0.019 | 0.038 | 0.046 | -0.021 | -0.045 | -0.006 | 0.077 | -0.012 | -0.02 | -0.002 | 0 | 0.048 | -0.063 | -0.035 | 0.01 | -0.055 | 0.022 | -0.063 | 0.054
COX5A (UniProt P20674) | -0.011 | 0.245 | 0.109 | -0.092 | 0.249 | 0.12 | 0.029 | 0.011 | -0.039 | 0.411 (active) | -0.079 | -0.003 | 0.067 | -0.023 | 0.06 | -0.067 | 0.109 | 0.422 (active) | 0.103 | 0.021
CNN2 (UniProt Q99439) | -0.003 | -0.058 | 0.058 | -0.005 | -0.017 | -0.088 | 0.092 | 0.012 | 0.007 | -0.059 | -0.001 | 0.052 | -0.075 | -0.074 | -0.14 | 0.006 | 0.011 | 0.044 | -0.16 | 0.051
CSNK2A2 (UniProt P19784) | 0.068 | -0.132 | 0.039 | -0.234 (active) | 0.032 | -0.097 | -0.029 | 0.013 | 0.007 | 0.084 | -0.042 | -0.008 | -0.009 | 0.016 | -0.056 | -0.019 | -0.009 | 0.038 | -0.033 | -0.019
